Source: PubChem BioAssay (several laboratories)
Shown are actives, neighbours in structure and some others; about 2.4% of the full set was active somewhere.
Pf gamet viab: inhibitors of late stage P. falciparum gametocyte viability; P. falciparum stage V gametocytes, ATP luminescence, 24 h; inhibition, % at 10.9 µM; hit rate 0.065% among 150,000; AID 743093;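 active = inhibition above the mean plus 3 SD of compounds within the control limits, set per campaign, cut at about 38% in these data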;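 also: 0% = DMSO wells and 100% = medium only without gametocytes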
Arbovirus anti: antivirals against arbovirus infection; arbovirus infection cell-based antiviral screen; inhibition, % at 10 µM; hit rate 0.37% among 200,000; AID 1251; in the data active = inhibition above about 30%
MEKK3 PB1 HTS: raises or lowers MEK5 binding to the human MEKK3 PB1 domain | Q99759 | bead-based flow cytometry, Alexa488-MEK5 binding to MEKK3; actives lie on both sides; 0 = blocked by unlabeled MEK5, 100 = vehicle | binding response (% of control), % at 10 µM | hit rate 1.4% among 290,000 | AID 1529;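 active = binding response more than 3 SD above or below the average of its plate-row segment, actives on both sides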;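 also: Alexa488 bead fluorescence after subtracting the streptavidin-only scavenger bead signal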
Target sequence (Q99759 whole entry, looked up, the tested form may be a part): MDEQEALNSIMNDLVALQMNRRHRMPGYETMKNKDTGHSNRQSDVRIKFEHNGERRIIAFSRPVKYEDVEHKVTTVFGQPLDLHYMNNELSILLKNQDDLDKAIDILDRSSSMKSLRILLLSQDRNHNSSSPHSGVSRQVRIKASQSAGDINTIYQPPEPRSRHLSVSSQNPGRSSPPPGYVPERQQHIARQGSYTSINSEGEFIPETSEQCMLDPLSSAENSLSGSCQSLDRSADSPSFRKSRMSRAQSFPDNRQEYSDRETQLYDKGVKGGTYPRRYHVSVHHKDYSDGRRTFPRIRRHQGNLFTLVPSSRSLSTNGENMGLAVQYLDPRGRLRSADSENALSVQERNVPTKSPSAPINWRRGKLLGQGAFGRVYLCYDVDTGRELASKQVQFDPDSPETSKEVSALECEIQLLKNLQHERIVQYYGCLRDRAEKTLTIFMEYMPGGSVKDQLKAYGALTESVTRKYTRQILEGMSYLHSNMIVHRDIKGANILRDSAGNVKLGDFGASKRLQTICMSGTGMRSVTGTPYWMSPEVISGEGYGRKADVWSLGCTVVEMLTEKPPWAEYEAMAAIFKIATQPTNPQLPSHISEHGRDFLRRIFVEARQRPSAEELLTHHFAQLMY
MEKK2 mut-MEK5: signal of MEK5 binding to mutant human MEKK2 PB1 domain | bead flow cytometry, Alexa488-MEK5 binding to MEKK2 mutant | percent response, % at 10 µM | hit rate 0.35% among 290,000; in the data active = percent response above about 24%, passing the limit was not always enough
MEKK2 WT-MEK5: raises or lowers MEK5 binding to wildtype human MEKK2 PB1 domain; Q9Y2U5; hit rate 1.1% among 290,000; bead flow cytometry, Alexa488-MEK5 binding to MEKK2 WT; actives lie on both sides; binding response (% of control), % at 10 µM; in the data active = binding response below about 67% or above about 130%
MEKK2wt confirm: raises or lowers MEK5 binding to wildtype human MEKK2, retest; shares compounds with MEKK3 PB1 HTS; hit rate 2.4% among 5,900; bead flow cytometry, Alexa488-MEK5 binding to MEKK2 WT; actives lie on both sides; binding response (% of control), % at 10 µM; AID 1892; in the data active = binding response below about 16% or above about 210%; inactive = in between
MEKK2mut-MEK5: signal of MEK5 binding to mutant human MEKK2, retest; percent response, % at 10 µM; bead flow cytometry, Alexa488-MEK5 binding to MEKK2 mutant; AID 1893; hit rate 2% among 5,900; shares compounds with MEKK3 PB1 HTS; in the data active = percent response mostly above about 71%, no sharp cut-off; inactive = mostly below about 38%;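 also: higher means compound restores mutant binding toward wildtype level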
MEKK3-MEK5 inh: confirmation of inhibitors of MEK5 binding to human MEKK3; hit rate 1.8% among 5,900; bead flow cytometry, Alexa488-MEK5 binding to MEKK3; stronger effect = lower value; shares compounds with MEKK3 PB1 HTS; binding response (% of control), % at 10 µM;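 active = binding response below 72% of control, or above a set upper limit, though filed actives all read lower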;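 also: 100% = DMSO only wells and 0% = binding blocked by excess unlabeled MEK5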
Numbers without * were called inactive; nt = no result given; [ ] = dose if it differs, or a comment.

SMILES | Pf gamet viab | Arbovirus anti | MEKK3 PB1 HTS | MEKK2 mut-MEK5 | MEKK2 WT-MEK5 | MEKK2wt confirm | MEKK2mut-MEK5 | MEKK3-MEK5 inh
CCN(CC(=O)Nc1ccc(NC(C)=O)cc1)C(=O)/C=C/c1c(C)nn(-c2ccc(F)cc2)c1C | nt | nt | 102 | 4 | 103 | nt | nt | nt
CCN1CCN(Cc2ccc(NC(=O)c3cc(NC(=O)c4cnnc5ccccc45)cc(OC)c3)cc2C(F)(F)F)CC1 | nt | nt | 107 | 21 | 142* | 143 | 15 | 99
CCN1CCN(c2cc(C)c3cc(NC(=S)NCCCN4CCc5ccccc5C4)ccc3n2)CC1 | -26 | -22 | 117 | 21 | 177* | 169 | 52 | 107
Cc1ccc(SC[C@H](CC(C)C)N2CCN(CCc3ccccc3)CCC2=O)cc1 | nt | nt | 108 | 8 | 103 | nt | nt | nt
Cc1c(C(=O)N/N=C/c2ccc(O)c(Br)c2)sc(N)c1C#N | -10 | -14 | 132* | 0 | 97 | 94 | -6 | 97
CCc1cc2cc(C)cc(C)c2nc1Cl | 0 | 3 | 138* | 5 | 123 | 95 | -28 | 98
CCCCN(C)CC(O)Cn1cc(/C=C/C(=O)c2cccs2)c2ccccc21 (centres undefined) | nt | -29 | 105 | 2 | 131 | nt | nt | nt
CCc1ccc2nc(N(CCCN(C)C)C(=O)c3ccc(C(=O)c4ccccc4)cc3)sc2c1 | nt | nt | 104 | 32* | 186* | 205 | 64 | 109
O=S(=O)(c1ccc(Cl)cc1)N1CCN(S(=O)(=O)N2CCCCCC2)CC1 | nt | -5 | 96 | -5 | 98 | nt | nt | nt
CC1=C(C(N)=O)C(c2ccc(Br)cc2)n2nc(CCCO)nc2N1 (centres undefined) | nt | nt | 72 | -11 | 44*[inhibitor] | 107 | 4 | 103
COc1cccc(OC)c1C(=O)N1CCOCC1 | -28 | -1 | 104 | 6 | 106 | nt | nt | nt
Cc1ccc(NC(=O)C2CCCN2S(=O)(=O)c2ccc3c(c2)n(C)c(=O)c(=O)n3C)cc1 (centres undefined) | -14 | nt | 95 | -4 | 96 | nt | nt | nt
Cc1csc(N2CCN(c3cc4c(cc3Cl)nc(-c3ccncc3)n4CCCN3CCCC3)CC2)n1 | 4 | nt | 102 | 22 | 147* | 164 | 51 | 107
COc1ccc(C(CCN)c2ccc3c(c2)OCO3)cc1 (centres undefined) | nt | nt | 102 | 28* | 124 | 132 | 16 | 105
COc1cc(/C=C/CN2CCN(Cc3ccc(C)o3)C(CCO)C2)ccc1O (centres undefined) | -2 | -4 | 101 | -1 | 102 | nt | nt | nt
Cc1ccc(S(=O)(=O)n2ccc3c(OCCOCCNCc4ccc(F)cc4)cccc32)cc1 | nt | nt | 109 | 54* | 225* | 191 | 60 | 94
O=C(N/N=C/c1ccc2ncccc2c1)c1cc(-c2cccs2)nc2ccccc12 | -10 | nt | 35*[inhibitor] | -12 | 30*[inhibitor] | 100 | 2 | 105
O=C1CCN(Cc2ccccc2)CCN1[C@H](CSc1ccccc1)Cc1ccccc1 | nt | nt | 97 | 0 | 99 | nt | nt | nt
COc1cccc(NC(=O)c2ccc(NCCCN3CCC(C)CC3)c([N+](=O)[O-])c2)c1 | -14 | -12 | 100 | 11 | 130 | nt | nt | nt
CC(C)(C)C(=O)c1sc2nc(-c3cccs3)cc(C(F)(F)F)c2c1N | -12 | 3 | 94 | -9 | 53*[inhibitor] | 102 | 6 | 103
CC(/C=C/c1ccccc1)=N/NC(=O)C(O)c1ccccc1 (centres undefined) | -9 | -8 | 156* | 1 | 112 | 101 | 1 | 101
COc1ccccc1NC(=O)C(=O)NNS(=O)(=O)c1ccc2ccccc2c1 | -4 | nt | 131* | 31 | 118 | 103 | 5 | 101
O=C(Cc1ccc(Cl)cc1)Nc1ccc(Br)cn1 | nt | nt | 105 | 3 | 105 | nt | nt | nt
CCc1ccc(C(=O)NCc2cnn(C)c2)s1 | nt | -2 | 103 | 3 | 106 | nt | nt | nt
CC1CN(CCCCOc2ccc(Cl)c3ccccc23)CC(C)O1 (centres undefined) | -3 | nt | 113 | 10 | 162* | 150 | 22 | 105
SMILES | Pf gamet viab | Arbovirus anti | MEKK3 PB1 HTS | MEKK2 mut-MEK5 | MEKK2 WT-MEK5 | MEKK2wt confirm | MEKK2mut-MEK5 | MEKK3-MEK5 inh
CCCCCCC(CC(=O)NCc1cccnc1)CC(=O)NCc1cccnc1 | 4 | nt | 109 | 12 | 112 | nt | nt | nt
CCCCC(CCC(=O)Nc1ccc(C(=O)OC)cc1)C(=O)O (centres undefined) | nt | -4 | 123* | 12 | 122 | 94 | -5 | 93
COc1ccccc1CNC(=O)c1cn(C)c2ccc(S(=O)(=O)N3CCCCC3)cc2c1=O | 16 | -5 | 127 | 192* | 108 | 98 | -8 | 99
O=C(CC1C(=O)NCCN1Cc1ccccc1C(F)(F)F)NCCN1CCOCC1 (centres undefined) | nt | nt | 93 | -9 | 99 | nt | nt | nt
C#CCOCCOCCOCCNc1nc(N2CCN(C(=O)[C@H](Cc3ccc(O)cc3)n3cc([C@@H](N)CC(C)C)nn3)CC2)nc(N2CCN(C(=O)[C@H](Cc3cc4ccccc4[nH]3)n3cc([C@@H](N)CC(C)C)nn3)CC2)n1 | -21 | -8 | 114 | 99* | 230* | 245* | 93* | 112
COc1cccc(C2=CC(c3ccccc3)n3ncnc3N2)c1 (centres undefined) | nt | 13 | 102 | -1 | 99 | nt | nt | nt
O=C(COc1ccccc1Cl)N1CCN(C(=O)c2ccco2)CC1 | nt | nt | 101 | 5 | 107 | nt | nt | nt
CCN(CC)c1ccc(/C=N/NC(=O)C(O)(c2ccccc2)c2ccccc2)o1 | nt | -8 | 75*[inhibitor] | 0 | 95 | 100 | 0 | 103
CC(C)c1ccc(NC(=O)CSc2ncccc2C(=O)Oc2cccc([N+](=O)[O-])c2)cc1 | -8 | -11 | 148* | 0 | 106 | 99 | -2 | 97
CCn1c(CNC(=O)c2cccs2)nnc1SCC(=O)NCCc1ccccc1 | nt | 4 | 101 | 5 | 100 | nt | nt | nt
Cc1ccc(C2NC(=O)CCC2[N+](=O)[O-])cc1 (centres undefined) | -9 | 5 | nt | nt | nt | nt | nt | nt
COc1ccccc1CN1CCC(n2nccc2NC(=O)CCCc2ccccc2)CC1 | nt | nt | 103 | 19 | 142* | 162 | 54 | 113
Cc1cc(C)n(C(=O)CNC(=O)/C=C/c2ccccc2)n1 | -8 | 5 | 94 | -15 | 84 | nt | nt | nt
Cc1ccc(NC(=S)NN(C)c2cc(C)nc(C)n2)cc1 | 6 | -1 | 129* | 1 | 107 | 99 | 1 | 100
Brc1ccc(-n2c(SCc3nc4ccccc4[nH]3)nnc2-c2ccncc2)cc1 | 2 | 3 | 150* | 0 | 108 | 102 | 2 | 100
CCOC(=O)N1CCN(S(=O)(=O)c2ccc(C(=O)N(CCN(CC)CC)c3nc4ccc(C)cc4s3)cc2)CC1 | nt | nt | 107 | 20 | 130 | nt | nt | nt
O=C(c1ccc(F)cc1)C1CCN(C(=O)c2c(F)cccc2F)CC1 | 20 | nt | 106 | 8 | 112 | nt | nt | nt
C/C(=N\NC(=O)Cc1csc(N2CCOCC2)n1)c1ccc(Cl)c(Cl)c1 | 12 | 7 | 81 | -8 | 90 | nt | nt | nt
CC(C)(Cc1ccc(O)cc1)NC(=O)CC(=O)N=Nc1c(O)[nH]c2ccc(Br)cc12 | -10 | -1 | 21*[inhibitor] | 40 | 108 | 106 | 9 | 105
CCN(CC)S(=O)(=O)c1cccc(C(=O)NCCCn2ccnc2)c1 | -35 | nt | 100 | 5 | 106 | nt | nt | nt
